# According to the supplement of paper PMC11001985:
# Values without a mark were called inactive.
# Compound: C#CCNC(=O)CCSSCCC(=O)NCCc1ccc(C=O)c(C=O)c1
# Assay: lysine labeling ratio R10:1 (500 µM / 50 µM probe), SILAC-ABPP in living cells; higher = lower intrinsic lysine reactivity toward the probe, active = 2 or less
# Conditions: HeLa; probe concentrations 500 vs 50 µM
# In short: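 The two probe levels, 50 µM and 500 µM, of an alkyne-tagged, disulfide-linked lysine probe were applied to living light and heavy SILAC HeLa cells in PBS at room temperature, and the labels were run in both forward and reverse orientation. Mixed lysates underwent biotin-azide click chemistry, trypsin digestion, neutravidin capture, DTT release and alkylation before LC-MS/MS on a TIMS-TOF Pro. R is the filtered median high-probe/low-probe MS1 peptide ratio for each lysine, summarised as the median over forward and reverse replicates. Nothing above 20 is reported; such values are set to 20.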
# UniProt P15328, sequence (P15328 whole entry, looked up): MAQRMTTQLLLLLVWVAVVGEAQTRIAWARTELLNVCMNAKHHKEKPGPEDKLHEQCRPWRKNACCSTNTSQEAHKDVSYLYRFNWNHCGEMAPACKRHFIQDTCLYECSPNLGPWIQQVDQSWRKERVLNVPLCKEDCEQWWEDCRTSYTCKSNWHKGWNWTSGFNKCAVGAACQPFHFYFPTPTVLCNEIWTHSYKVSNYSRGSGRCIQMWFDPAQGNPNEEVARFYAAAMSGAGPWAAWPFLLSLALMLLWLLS
# UniProt P21333, sequence (P21333 whole entry): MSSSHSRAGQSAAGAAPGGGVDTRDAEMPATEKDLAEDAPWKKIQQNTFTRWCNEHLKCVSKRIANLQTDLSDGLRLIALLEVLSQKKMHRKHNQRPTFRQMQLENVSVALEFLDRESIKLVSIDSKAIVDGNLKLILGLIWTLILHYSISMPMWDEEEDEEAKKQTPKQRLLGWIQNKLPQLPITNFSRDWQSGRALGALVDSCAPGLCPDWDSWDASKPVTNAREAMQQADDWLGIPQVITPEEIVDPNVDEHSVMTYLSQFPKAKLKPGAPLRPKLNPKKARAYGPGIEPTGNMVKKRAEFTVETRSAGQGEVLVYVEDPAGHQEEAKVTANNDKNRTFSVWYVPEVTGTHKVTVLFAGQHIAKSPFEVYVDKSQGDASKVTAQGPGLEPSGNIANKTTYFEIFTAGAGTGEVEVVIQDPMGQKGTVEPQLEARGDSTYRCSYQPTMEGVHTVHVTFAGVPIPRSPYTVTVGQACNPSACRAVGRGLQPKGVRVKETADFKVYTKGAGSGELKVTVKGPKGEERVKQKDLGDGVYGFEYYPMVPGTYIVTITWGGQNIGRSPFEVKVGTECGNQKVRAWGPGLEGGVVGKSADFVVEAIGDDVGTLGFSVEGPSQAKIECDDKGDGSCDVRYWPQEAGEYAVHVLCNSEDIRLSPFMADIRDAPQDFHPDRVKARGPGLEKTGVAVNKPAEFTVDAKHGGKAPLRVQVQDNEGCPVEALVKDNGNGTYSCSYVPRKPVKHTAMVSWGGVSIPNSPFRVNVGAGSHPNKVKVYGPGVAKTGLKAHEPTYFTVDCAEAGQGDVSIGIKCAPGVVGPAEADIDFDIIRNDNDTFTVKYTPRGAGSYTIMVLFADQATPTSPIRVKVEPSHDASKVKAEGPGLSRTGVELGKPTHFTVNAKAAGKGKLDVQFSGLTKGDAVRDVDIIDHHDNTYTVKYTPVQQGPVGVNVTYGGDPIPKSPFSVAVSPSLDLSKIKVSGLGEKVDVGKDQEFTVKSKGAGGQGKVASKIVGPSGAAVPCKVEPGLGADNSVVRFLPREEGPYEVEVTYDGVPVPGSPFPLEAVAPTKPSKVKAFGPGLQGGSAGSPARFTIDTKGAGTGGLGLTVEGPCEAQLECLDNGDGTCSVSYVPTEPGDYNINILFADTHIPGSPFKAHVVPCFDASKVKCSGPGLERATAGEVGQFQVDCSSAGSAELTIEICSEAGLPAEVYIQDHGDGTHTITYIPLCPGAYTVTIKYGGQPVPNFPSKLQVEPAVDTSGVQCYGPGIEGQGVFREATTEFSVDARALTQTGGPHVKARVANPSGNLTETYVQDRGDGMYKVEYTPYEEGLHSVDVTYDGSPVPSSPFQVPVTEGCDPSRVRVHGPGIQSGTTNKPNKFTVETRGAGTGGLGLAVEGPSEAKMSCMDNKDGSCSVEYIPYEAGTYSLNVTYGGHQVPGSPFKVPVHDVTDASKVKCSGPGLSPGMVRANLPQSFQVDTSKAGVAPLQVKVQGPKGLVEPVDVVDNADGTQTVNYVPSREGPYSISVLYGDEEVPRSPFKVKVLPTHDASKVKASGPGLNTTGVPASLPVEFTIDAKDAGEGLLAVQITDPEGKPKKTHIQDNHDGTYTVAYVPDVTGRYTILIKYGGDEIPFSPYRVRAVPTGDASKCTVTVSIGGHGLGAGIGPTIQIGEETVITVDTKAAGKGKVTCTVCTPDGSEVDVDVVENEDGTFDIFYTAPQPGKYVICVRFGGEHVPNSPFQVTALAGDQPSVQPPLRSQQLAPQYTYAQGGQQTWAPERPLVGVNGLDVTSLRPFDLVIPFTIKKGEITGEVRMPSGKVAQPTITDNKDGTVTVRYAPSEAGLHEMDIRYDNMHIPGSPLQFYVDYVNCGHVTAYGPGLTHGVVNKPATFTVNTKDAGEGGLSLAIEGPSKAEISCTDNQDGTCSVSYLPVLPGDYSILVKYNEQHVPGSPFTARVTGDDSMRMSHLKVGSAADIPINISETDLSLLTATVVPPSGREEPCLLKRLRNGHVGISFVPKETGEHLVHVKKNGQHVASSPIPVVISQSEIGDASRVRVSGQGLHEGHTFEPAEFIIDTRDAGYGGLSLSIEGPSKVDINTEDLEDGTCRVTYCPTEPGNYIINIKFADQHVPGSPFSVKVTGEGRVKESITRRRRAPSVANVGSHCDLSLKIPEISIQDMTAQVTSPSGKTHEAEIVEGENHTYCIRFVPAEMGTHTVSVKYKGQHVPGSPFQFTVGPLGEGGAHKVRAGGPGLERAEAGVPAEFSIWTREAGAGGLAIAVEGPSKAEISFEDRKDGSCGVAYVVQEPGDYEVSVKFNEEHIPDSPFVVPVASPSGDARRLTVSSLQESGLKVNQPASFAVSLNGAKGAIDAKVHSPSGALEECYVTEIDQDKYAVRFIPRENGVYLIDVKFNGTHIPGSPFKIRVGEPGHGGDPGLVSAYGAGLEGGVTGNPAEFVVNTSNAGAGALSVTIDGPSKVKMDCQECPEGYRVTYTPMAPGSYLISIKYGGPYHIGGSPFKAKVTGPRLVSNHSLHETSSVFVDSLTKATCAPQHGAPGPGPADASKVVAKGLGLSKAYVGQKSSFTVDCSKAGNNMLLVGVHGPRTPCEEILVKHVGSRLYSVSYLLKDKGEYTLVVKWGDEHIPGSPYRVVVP
# UniProt P40227, sequence (P40227 whole entry): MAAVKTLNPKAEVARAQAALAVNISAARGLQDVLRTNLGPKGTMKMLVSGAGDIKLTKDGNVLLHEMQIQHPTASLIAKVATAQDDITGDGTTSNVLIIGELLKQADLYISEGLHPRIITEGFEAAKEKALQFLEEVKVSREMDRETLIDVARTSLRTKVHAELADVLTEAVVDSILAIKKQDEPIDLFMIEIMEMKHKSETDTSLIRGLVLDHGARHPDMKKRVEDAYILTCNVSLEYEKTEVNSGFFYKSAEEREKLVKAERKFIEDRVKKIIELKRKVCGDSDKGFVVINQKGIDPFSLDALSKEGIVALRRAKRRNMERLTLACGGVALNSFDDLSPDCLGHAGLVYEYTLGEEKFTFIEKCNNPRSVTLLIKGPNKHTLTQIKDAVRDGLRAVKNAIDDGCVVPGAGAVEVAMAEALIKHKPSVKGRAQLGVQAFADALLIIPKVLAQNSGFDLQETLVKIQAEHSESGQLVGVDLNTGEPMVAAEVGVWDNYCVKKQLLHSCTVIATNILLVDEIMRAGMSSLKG
# UniProt O14745, sequence (O14745 whole entry): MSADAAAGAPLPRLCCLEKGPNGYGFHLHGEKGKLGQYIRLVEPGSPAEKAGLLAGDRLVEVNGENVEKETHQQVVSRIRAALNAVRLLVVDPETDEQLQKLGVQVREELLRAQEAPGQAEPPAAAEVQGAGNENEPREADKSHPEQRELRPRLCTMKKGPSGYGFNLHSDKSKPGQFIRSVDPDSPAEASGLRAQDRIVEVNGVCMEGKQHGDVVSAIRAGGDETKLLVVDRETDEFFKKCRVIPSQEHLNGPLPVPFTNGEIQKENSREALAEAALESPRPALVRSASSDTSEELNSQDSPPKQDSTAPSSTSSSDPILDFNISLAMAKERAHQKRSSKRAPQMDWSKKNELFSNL
# UniProt P07996, sequence (P07996 whole entry, looked up): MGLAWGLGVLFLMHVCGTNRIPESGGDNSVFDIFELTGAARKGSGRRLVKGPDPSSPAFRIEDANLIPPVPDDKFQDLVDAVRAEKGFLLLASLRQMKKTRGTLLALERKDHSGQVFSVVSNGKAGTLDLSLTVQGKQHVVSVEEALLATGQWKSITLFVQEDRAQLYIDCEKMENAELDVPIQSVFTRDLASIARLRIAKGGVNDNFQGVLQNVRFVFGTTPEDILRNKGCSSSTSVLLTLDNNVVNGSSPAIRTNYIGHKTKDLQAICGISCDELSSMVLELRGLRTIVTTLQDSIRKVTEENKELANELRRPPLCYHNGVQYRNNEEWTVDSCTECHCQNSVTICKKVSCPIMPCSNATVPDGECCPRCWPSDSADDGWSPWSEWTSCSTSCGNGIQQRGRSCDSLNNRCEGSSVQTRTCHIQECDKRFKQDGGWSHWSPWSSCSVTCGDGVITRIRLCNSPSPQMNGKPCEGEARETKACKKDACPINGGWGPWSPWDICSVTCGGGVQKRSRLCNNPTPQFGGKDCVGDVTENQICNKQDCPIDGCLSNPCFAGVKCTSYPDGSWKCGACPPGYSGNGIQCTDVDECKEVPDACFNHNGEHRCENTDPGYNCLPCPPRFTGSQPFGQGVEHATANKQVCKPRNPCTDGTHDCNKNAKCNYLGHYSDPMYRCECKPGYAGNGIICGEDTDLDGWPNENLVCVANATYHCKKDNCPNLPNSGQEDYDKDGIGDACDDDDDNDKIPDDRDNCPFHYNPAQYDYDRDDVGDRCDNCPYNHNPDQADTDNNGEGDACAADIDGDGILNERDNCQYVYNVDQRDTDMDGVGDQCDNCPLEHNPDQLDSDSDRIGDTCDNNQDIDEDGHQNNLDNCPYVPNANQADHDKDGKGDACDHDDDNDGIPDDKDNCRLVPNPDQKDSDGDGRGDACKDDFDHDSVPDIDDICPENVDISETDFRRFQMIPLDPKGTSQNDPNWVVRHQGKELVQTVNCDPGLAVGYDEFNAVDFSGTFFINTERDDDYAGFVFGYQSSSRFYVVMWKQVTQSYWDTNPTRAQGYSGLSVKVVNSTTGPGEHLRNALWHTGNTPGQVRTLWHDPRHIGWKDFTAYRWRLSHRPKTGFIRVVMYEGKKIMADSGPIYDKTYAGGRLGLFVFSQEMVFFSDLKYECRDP
# UniProt P07737, sequence (P07737 whole entry): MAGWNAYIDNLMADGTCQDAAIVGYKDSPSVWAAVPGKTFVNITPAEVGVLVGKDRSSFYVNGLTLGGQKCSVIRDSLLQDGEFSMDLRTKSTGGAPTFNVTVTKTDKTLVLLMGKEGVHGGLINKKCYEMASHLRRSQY
row,Target,lysine labeling ratio R10:1
1,B2M (lysine site: K114) (UniProt P61769),15.6
2,COL5A1 (lysine site: K69) (UniProt P20908),2.04
3,FAT4 (lysine site: K1251) (UniProt Q6V0I7),1.62 (active)
4,RPL28 (lysine site: K19) (UniProt P46779),0.79 (active)
5,CHCHD3 (lysine site: K86) (UniProt Q9NX63),0.99 (active)
6,SLC9A3R1 (lysine site: K227) (UniProt O14745),3.96
7,UniProt P21589 (lysine site: K536),1.24 (active)
8,TCP1 (lysine site: K199) (UniProt P17987),4.14
9,UniProt Q16629 (lysine site: K70),1.67 (active)
10,ANXA1 (lysine site: K166) (UniProt P04083),1.32 (active)
11,SYNE2 (lysine site: K1618) (UniProt Q8WXH0),1.41 (active)
12,FOLR1 (lysine site: K62) (UniProt P15328),5.42
13,UniProt P14618 (lysine site: K367),3.33
14,LNPEP (lysine site: K726) (UniProt Q9UIQ6),0.91 (active)
15,LMAN1 (lysine site: K87) (UniProt P49257),3.85
16,PRDX2 (lysine site: K92) (UniProt P32119),6.57
17,DSTN (lysine site: K92) (UniProt P60981),2.43
18,WNT5A (lysine site: K283) (UniProt P41221),3.04
19,UniProt Q96TA1 (lysine site: K322),5.91
20,UniProt P62805 (lysine site: K17),2.71

row,Target,lysine labeling ratio R10:1
1,PTPRF (lysine site: K612) (UniProt P10586),4.74
2,RAB2A (lysine site: K131) (UniProt P61019),1.7 (active)
3,ITGB1 (lysine site: K91) (UniProt P05556),1.53 (active)
4,FOLR1 (lysine site: K97) (UniProt P15328),4.12
5,PTK7 (lysine site: K518) (UniProt Q13308),1.76 (active)
6,FLNA (lysine site: K520) (UniProt P21333),2.73
7,CAPZB (lysine site: K223) (UniProt P47756),2.76
8,CRIM1 (lysine site: K171) (UniProt Q9NZV1),2.01
9,CCT6A (lysine site: K388) (UniProt P40227),1.46 (active)
10,PPIA (lysine site: K31) (UniProt P62937),3.16
11,ACSL3 (lysine site: K706) (UniProt O95573),3.43
12,PAWR (lysine site: K227) (UniProt Q96IZ0),1.06 (active)
13,FLNA (lysine site: K1593) (UniProt P21333),2.69
14,ATP1B1 (lysine site: K113) (UniProt P05026),1.86 (active)
15,PFN1 (lysine site: K127) (UniProt P07737),2.19
16,CDCP1 (lysine site: K413) (UniProt Q9H5V8),1.38 (active)
17,THBS1 (lysine site: K201) (UniProt P07996),3.89
18,ITGA6 (lysine site: K569) (UniProt P23229),2.54
19,FASN (lysine site: K1927) (UniProt P49327),1.05 (active)
20,EEF2 (lysine site: K498) (UniProt P13639),3.9
